# Reference: PubChem BioAssay (NCI)
# About 79,000 compounds went through this panel and 15% of them were active in at least one assay; those are over-represented in the sample as a whole. Values without a mark were called inactive. Activity calls are given as the source filed them. Cut-off read from the data, not from the text of the source: active = growth inhibition above about 70%; inactive = the rest.
# Assays:
# [1] = NCI Yeast Anticancer Drug Screen. Data for the rad52 strain (AID 147);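 note: 0% = growth of vehicle-treated control cultures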; conditions: S. cerevisiae rad52 mutant growth inhibition, hits give high values
# Method in brief: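 Read-out: growth inhibition versus vehicle-treated controls. Cells were a DNA repair-deficient yeast strain treated with compounds.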
# [2] = NCI Yeast Anticancer Drug Screen. Data for the wt1 strain (AID 149);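 note: 0% = growth of vehicle-treated wt1 cultures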; conditions: S. cerevisiae wt1 strain (SPY 50644) growth inhibition, hits give high values
# Method in brief: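 Vehicle-normalised growth inhibition; strain wt1; compound exposure.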
# [3] = NCI Yeast Anticancer Drug Screen. Data for the rad50EPP+ strain (AID 151);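 note: 0% = growth of vehicle-treated control cultures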; conditions: S. cerevisiae rad50 mutant strain, hits give high values
# Method in brief: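 Growth inhibition read against vehicle controls in rad50EPP+ yeast, a strain altered in DNA damage repair, after compound exposure.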
# [4] = NCI Yeast Anticancer Drug Screen. Data for the mgt1 strain (AID 153); conditions: S. cerevisiae mgt1 mutant growth inhibition, hits give high values
# Method in brief: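 mgt1 yeast grown with test compound; read-out is growth inhibition versus vehicle-treated cultures.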
# [5] = NCI Yeast Anticancer Drug Screen. Data for the rad50 strain (AID 155);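 note: 0% = growth of vehicle-only cultures of the same strain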; conditions: S. cerevisiae rad50 strain growth inhibition, hits give high values
# Method in brief: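 A DNA repair-deficient yeast mutant serves as the test organism; compound-induced growth inhibition is calculated against vehicle-treated cells.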
# [6] = NCI Yeast Anticancer Drug Screen. Data for the mec2-1 strain (AID 157); conditions: S. cerevisiae mec2-1 strain, hits give high values
# Method in brief: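 Yeast mec2-1 mutant treated with compound. Readout: growth inhibition vs vehicle controls.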
# [7] = NCI Yeast Anticancer Drug Screen. Data for the rad14 strain (AID 159);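 note: 0% = growth of vehicle-treated control cultures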; conditions: S. cerevisiae rad14 strain growth inhibition, hits give high values
# Method in brief: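 Vehicle-treated cultures served as the baseline for growth inhibition of a DNA repair-mutant yeast strain exposed to each compound.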
# [8] = NCI Yeast Anticancer Drug Screen. Data for the sgs1 mgt1 strain (AID 161);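 note: 0% = growth of cultures given vehicle only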; conditions: S. cerevisiae sgs1 mgt1 strain, hits give high values
# Method in brief: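 Mutant yeast exposed to compound; growth scored against vehicle-only wells.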
# [9] = NCI Yeast Anticancer Drug Screen. Data for the CLN2oe strain (AID 163);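 note: 0% = growth of vehicle-only control cultures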; conditions: S. cerevisiae CLN2oe strain, hits give high values
# Method in brief: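 Read-out: yeast growth inhibition, expressed relative to vehicle-only controls. The strain bears an engineered cell-cycle alteration.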
# [10] = NCI Yeast Anticancer Drug Screen. Data for the cln2 rad14 strain (AID 165);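 note: 0% = growth equal to vehicle treated cultures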; conditions: S. cerevisiae cln2 rad14 strain, hits give high values
# Method in brief: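 cln2 rad14 yeast strain; compound exposure; growth inhibition read vs vehicle controls.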
# [11] = NCI Yeast Anticancer Drug Screen. Data for the bub3 strain (AID 167); conditions: S. cerevisiae bub3 mutant strain, hits give high values
# Method in brief: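 Inhibition values come from growth of compound-treated mutant yeast normalised to vehicle-treated controls.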
# [12] = NCI Yeast Anticancer Drug Screen. Data for the wt2 strain (AID 169);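 note: 0% = growth of vehicle-treated yeast cultures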; conditions: S. cerevisiae wt2 strain growth inhibition, hits give high values
# Method in brief: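 Read-out: growth inhibition versus vehicle-treated control cultures after compound exposure of the yeast strain.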
# [13] = NCI Yeast Anticancer Drug Screen. Data for the mlh1 strain (AID 171);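 note: 0% = growth of vehicle-treated control cultures of the same strain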; conditions: S. cerevisiae mlh1 strain growth inhibition, hits give high values
# Method in brief: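 Read-out: growth inhibition versus vehicle controls. Strain: engineered yeast with a defined DNA repair or cell cycle defect, compound-treated.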
# [14] = NCI Yeast Anticancer Drug Screen. Data for the sgs1 strain (AID 173);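 note: 0% = growth of vehicle-only control cultures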; conditions: S. cerevisiae sgs1 mutant, hits give high values
# Method in brief: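 Read-out: yeast growth inhibition relative to vehicle controls, following compound exposure of a strain with a defined DNA repair/cell cycle alteration.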
# [15] = NCI Yeast Anticancer Drug Screen. Data for the mlh1 rad18 strain (AID 175); conditions: S. cerevisiae mlh1 rad18 strain growth inhibition, hits give high values
# Method in brief: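 Yeast w/ defined DNA-repair lesions; compound exposure; growth vs vehicle controls → % inhibition.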
# [16] = NCI Yeast Anticancer Drug Screen. Data for the rad18 strain (AID 177); conditions: S. cerevisiae rad18 mutant growth inhibition, hits give high values
# Method in brief: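 Readout: growth inhibition vs vehicle controls. Cells: genetically altered yeast strain, DNA repair defect.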
# [17] = at 5.0 µM (retest, dose inferred, filed as 0.5)
# [18] = at 50.0 µM (retest, dose inferred, filed as 5.0)
smiles,measurement,setting,value
O=C1C=C(Cl)C(=O)C(c2ccc(Cl)cc2)=C1,growth inhibition,[1]; at 1.2 µM,-33%
same,growth inhibition,[1]; at 3.7 µM,-7%
same,growth inhibition,[1]; at 11.0 µM,11%
same,growth inhibition,[1]; at 33.0 µM,98% (active)
same,growth inhibition,[1]; at 100.0 µM,96% (active)
same,growth inhibition,[2]; at 1.2 µM,1%
same,growth inhibition,[2]; at 3.7 µM,5%
same,growth inhibition,[2]; at 11.0 µM,21%
same,growth inhibition,[2]; at 33.0 µM,97% (active)
same,growth inhibition,[2]; at 100.0 µM,97% (active)
same,growth inhibition,[3]; at 1.2 µM,40%
same,growth inhibition,[3]; at 3.7 µM,49%
same,growth inhibition,[3]; at 11.0 µM,83% (active)
same,growth inhibition,[3]; at 33.0 µM,98% (active)
same,growth inhibition,[3]; at 100.0 µM,96% (active)
same,growth inhibition,[4]; at 1.2 µM,2%
same,growth inhibition,[4]; at 3.7 µM,39%
same,growth inhibition,[4]; at 11.0 µM,82% (active)
same,growth inhibition,[4]; at 33.0 µM,98% (active)
same,growth inhibition,[4]; at 100.0 µM,97% (active)
same,growth inhibition,[5]; at 1.2 µM,-4%
same,growth inhibition,[5]; at 3.7 µM,-1%
same,growth inhibition,[5]; [17],21%
same,growth inhibition,[5]; at 11.0 µM,44%
same,growth inhibition,[5]; at 33.0 µM,97% (active)
same,growth inhibition,[5]; [18],97% (active)
same,growth inhibition,[5]; at 50.0 µM,91.5% (active)
same,growth inhibition,[5]; at 100.0 µM,97% (active)
same,growth inhibition,[6]; at 1.2 µM,0%
same,growth inhibition,[6]; at 3.7 µM,34%
same,growth inhibition,[6]; [17],21%
same,growth inhibition,[6]; at 11.0 µM,67%
same,growth inhibition,[6]; at 33.0 µM,98% (active)
same,growth inhibition,[6]; [18],99% (active)
same,growth inhibition,[6]; at 50.0 µM,92.5% (active)
same,growth inhibition,[6]; at 100.0 µM,97% (active)
same,growth inhibition,[7]; at 1.2 µM,11%
same,growth inhibition,[7]; at 3.7 µM,23%
same,growth inhibition,[7]; at 11.0 µM,42%
same,growth inhibition,[7]; at 33.0 µM,95% (active)
same,growth inhibition,[7]; at 100.0 µM,96% (active)
same,growth inhibition,[8]; [17],17%
same,growth inhibition,[8]; [18],95% (active)
same,growth inhibition,[8]; at 50.0 µM,93.5% (active)
same,growth inhibition,[9]; at 1.2 µM,31%
same,growth inhibition,[9]; at 3.7 µM,32%
same,growth inhibition,[9]; at 11.0 µM,69%
same,growth inhibition,[9]; at 33.0 µM,98% (active)
same,growth inhibition,[9]; at 100.0 µM,96% (active)
same,growth inhibition,[10]; [17],24%
same,growth inhibition,[10]; [18],98% (active)
same,growth inhibition,[10]; at 50.0 µM,90.8% (active)
same,growth inhibition,[11]; at 1.2 µM,5%
same,growth inhibition,[11]; at 3.7 µM,20%
same,growth inhibition,[11]; [17],6%
same,growth inhibition,[11]; at 11.0 µM,62%
same,growth inhibition,[11]; at 33.0 µM,98% (active)
same,growth inhibition,[11]; [18],98% (active)
same,growth inhibition,[11]; at 50.0 µM,91.8% (active)
same,growth inhibition,[11]; at 100.0 µM,94% (active)
same,growth inhibition,[12]; at 1.2 µM,-27%
same,growth inhibition,[12]; at 3.7 µM,-9%
same,growth inhibition,[12]; at 11.0 µM,13%
same,growth inhibition,[12]; at 33.0 µM,94% (active)
same,growth inhibition,[12]; at 100.0 µM,96% (active)
same,growth inhibition,[13]; at 1.2 µM,34%
same,growth inhibition,[13]; at 3.7 µM,61%
same,growth inhibition,[13]; at 11.0 µM,84% (active)
same,growth inhibition,[13]; at 33.0 µM,97% (active)
same,growth inhibition,[13]; at 100.0 µM,96% (active)
same,growth inhibition,[14]; at 1.2 µM,18%
same,growth inhibition,[14]; at 3.7 µM,37%
same,growth inhibition,[14]; at 11.0 µM,66%
same,growth inhibition,[14]; at 33.0 µM,98% (active)
same,growth inhibition,[14]; at 100.0 µM,96% (active)
same,growth inhibition,[15]; [17],39%
same,growth inhibition,[15]; [18],97% (active)
same,growth inhibition,[15]; at 50.0 µM,91.6% (active)
same,growth inhibition,[16]; at 1.2 µM,16%
same,growth inhibition,[16]; at 3.7 µM,-4%
same,growth inhibition,[16]; at 11.0 µM,53%
same,growth inhibition,[16]; at 33.0 µM,96% (active)
same,growth inhibition,[16]; at 100.0 µM,97% (active)
O=C1c2cccnc2C(=O)C2C3C=CC(C3)C12 (stereo unspecified),growth inhibition,[1]; at 1.2 µM,12%
same,growth inhibition,[1]; at 3.7 µM,35%
same,growth inhibition,[1]; at 11.0 µM,78% (active)
same,growth inhibition,[1]; at 33.0 µM,94% (active)
same,growth inhibition,[1]; at 100.0 µM,98% (active)
same,growth inhibition,[2]; at 1.2 µM,16%
same,growth inhibition,[2]; at 3.7 µM,20%
same,growth inhibition,[2]; at 11.0 µM,43%
same,growth inhibition,[2]; at 33.0 µM,91% (active)
same,growth inhibition,[2]; at 100.0 µM,99% (active)
same,growth inhibition,[3]; at 1.2 µM,30%
same,growth inhibition,[3]; at 3.7 µM,82% (active)
same,growth inhibition,[3]; at 11.0 µM,92% (active)
same,growth inhibition,[3]; at 33.0 µM,96% (active)
same,growth inhibition,[3]; at 100.0 µM,97% (active)
same,growth inhibition,[4]; at 1.2 µM,12%
same,growth inhibition,[4]; at 3.7 µM,32%
same,growth inhibition,[4]; at 11.0 µM,65%
same,growth inhibition,[4]; at 33.0 µM,94% (active)
same,growth inhibition,[4]; at 100.0 µM,98% (active)
same,growth inhibition,[5]; at 1.2 µM,31%
same,growth inhibition,[5]; at 3.7 µM,73% (active)
same,growth inhibition,[5]; [17],29%
same,growth inhibition,[5]; at 11.0 µM,91% (active)
same,growth inhibition,[5]; at 33.0 µM,97% (active)
same,growth inhibition,[5]; [18],96% (active)
same,growth inhibition,[5]; at 50.0 µM,99.4% (active)
same,growth inhibition,[5]; at 100.0 µM,94% (active)
same,growth inhibition,[6]; at 1.2 µM,19%
same,growth inhibition,[6]; at 3.7 µM,34%
same,growth inhibition,[6]; [17],37%
same,growth inhibition,[6]; at 11.0 µM,87% (active)
same,growth inhibition,[6]; at 33.0 µM,98% (active)
same,growth inhibition,[6]; [18],98% (active)
same,growth inhibition,[6]; at 50.0 µM,99.5% (active)
same,growth inhibition,[6]; at 100.0 µM,99% (active)
same,growth inhibition,[7]; at 1.2 µM,20%
same,growth inhibition,[7]; at 3.7 µM,44%
same,growth inhibition,[7]; at 11.0 µM,87% (active)
same,growth inhibition,[7]; at 33.0 µM,99% (active)
same,growth inhibition,[7]; at 100.0 µM,99% (active)
same,growth inhibition,[8]; [17],56%
same,growth inhibition,[8]; [18],98% (active)
same,growth inhibition,[8]; at 50.0 µM,99.2% (active)
same,growth inhibition,[9]; at 1.2 µM,10%
same,growth inhibition,[9]; at 3.7 µM,16%
same,growth inhibition,[9]; at 11.0 µM,30%
same,growth inhibition,[9]; at 33.0 µM,75% (active)
same,growth inhibition,[9]; at 100.0 µM,97% (active)
same,growth inhibition,[10]; [17],-31%
same,growth inhibition,[10]; [18],85% (active)
same,growth inhibition,[10]; at 50.0 µM,45.5%
same,growth inhibition,[11]; at 1.2 µM,9%
same,growth inhibition,[11]; at 3.7 µM,30%
same,growth inhibition,[11]; [17],57%
same,growth inhibition,[11]; at 11.0 µM,72% (active)
same,growth inhibition,[11]; at 33.0 µM,95% (active)
same,growth inhibition,[11]; [18],98% (active)
same,growth inhibition,[11]; at 50.0 µM,98.4% (active)
same,growth inhibition,[11]; at 100.0 µM,99% (active)
same,growth inhibition,[12]; at 1.2 µM,16%
same,growth inhibition,[12]; at 3.7 µM,36%
same,growth inhibition,[12]; at 11.0 µM,78% (active)
same,growth inhibition,[12]; at 33.0 µM,97% (active)
same,growth inhibition,[12]; at 100.0 µM,99% (active)
same,growth inhibition,[13]; at 1.2 µM,28%
same,growth inhibition,[13]; at 3.7 µM,55%
same,growth inhibition,[13]; at 11.0 µM,92% (active)
same,growth inhibition,[13]; at 33.0 µM,98% (active)
same,growth inhibition,[13]; at 100.0 µM,99% (active)
same,growth inhibition,[14]; at 1.2 µM,18%
same,growth inhibition,[14]; at 3.7 µM,36%
same,growth inhibition,[14]; at 11.0 µM,75% (active)
same,growth inhibition,[14]; at 33.0 µM,93% (active)
same,growth inhibition,[14]; at 100.0 µM,98% (active)
same,growth inhibition,[15]; [17],72% (active)
same,growth inhibition,[15]; [18],98% (active)
same,growth inhibition,[15]; at 50.0 µM,99.2% (active)
same,growth inhibition,[16]; at 1.2 µM,29%
same,growth inhibition,[16]; at 3.7 µM,76% (active)
same,growth inhibition,[16]; at 11.0 µM,91% (active)
same,growth inhibition,[16]; at 33.0 µM,96% (active)
same,growth inhibition,[16]; at 100.0 µM,97% (active)
